Laboratory results: the antibiotic and cytotoxicity screens of Wong et al. (2023)
Among all 39,000 compounds or so, about 3,300 (8.5%) were called active. What follows is part of a selection rich in actives, with near analogues and random picks from the rest.

Tested on: HepG2
Test: cytotoxicity call (relative viability < 0.9)
Settings: 10 µM

SMILES | cytotoxicity call
COc1ccc(NC(=O)N(C)C[C@@H]2Oc3ccc(NS(=O)(=O)c4c(C)noc4C)cc3C(=O)N([C@H](C)CO)C[C@@H]2C)cc1 | inactive
C[C@H](CO)N1C[C@H](C)[C@@H](CN(C)Cc2ccc(-c3ccccc3)cc2)Oc2ccc(NC(=O)Nc3ccc4c(c3)OCO4)cc2CC1=O | inactive
COc1ccc(NC(=O)Nc2ccc3c(c2)C(=O)N([C@H](C)CO)C[C@H](C)[C@H](CN(C)Cc2ccc(C(F)(F)F)cc2)OCCCC[C@H](C)O3)cc1 | inactive
CO[C@@H]1CN(C)C(=O)c2ccc(NS(C)(=O)=O)cc2OC[C@@H](C)N(C(=O)c2ccc3c(c2)OCO3)C[C@@H]1C | inactive
CCCNC(=O)N(C)C[C@@H]1Oc2cc(-c3ccc(C)cc3)ccc2S(=O)(=O)N([C@H](C)CO)C[C@@H]1C | inactive
NCc1ccc(-c2ccc(Br)cc2)cc1 | inactive
C[C@@H]1CCCCO[C@@H](CN(C)C(=O)NC2CCCCC2)[C@@H](C)CN([C@H](C)CO)C(=O)c2cc(NC(=O)NC3CCCCC3)ccc2O1 | inactive
C[C@H](CO)N1C[C@H](C)[C@@H](CN(C)Cc2ccc(Oc3ccccc3)cc2)Oc2c(NC(=O)Nc3cccc4ccccc34)cccc2C1=O | active
C[C@@H]1CN([C@@H](C)CO)C(=O)c2cc(NC(=O)Nc3ccc4c(c3)OCO4)ccc2O[C@@H]1CN(C)Cc1ccc(-c2ccccc2)cc1 | active
C[C@@H]1CN([C@H](C)CO)C(=O)Cc2cc(NS(=O)(=O)c3ccc(F)cc3)ccc2O[C@H]1CN(C)Cc1ccc(-c2ccccc2)cc1 | active
C[C@@H]1CCCCO[C@@H](CN(C)S(=O)(=O)c2ccc(F)cc2)[C@@H](C)CN([C@H](C)CO)C(=O)c2cc(NC(=O)Nc3ccc(F)cc3)ccc2O1 | inactive
COc1cccc(S(=O)(=O)Nc2ccc3c(c2)[C@@H]2C[C@H](CC(=O)NCCc4ccccc4)O[C@@H](CO)[C@@H]2O3)c1 | inactive
C[C@@H]1CN([C@@H](C)CO)C(=O)c2cccc(NC(=O)Nc3ccc4c(c3)OCO4)c2O[C@@H]1CN(C)Cc1ccc(-c2ccccc2)cc1 | active
C[C@@H]1CCCCO[C@@H](CN(C)Cc2ccc(C(F)(F)F)cc2)[C@H](C)CN([C@H](C)CO)C(=O)c2cc(NC(=O)C3CCCCC3)ccc2O1 | inactive
Cc1noc(C)c1NC(=O)Nc1ccc2c(c1)CC(=O)N([C@@H](C)CO)C[C@@H](C)[C@@H](CN(C)Cc1ccc(-c3ccccc3)cc1)O2 | active
C=CC1CN2CCC1CC2C(O)c1ccnc2ccc(OC)cc12.O=C(O)C(O)C(O)C(O)C(O)CO (stereo not given) | inactive
Cc1ccc(S(=O)(=O)Nc2ccc3c(c2)C(=O)N([C@@H](C)CO)C[C@@H](C)[C@H](CN(C)C(=O)NC2CCCCC2)OCCCC[C@H](C)O3)cc1 | inactive
C[C@@H]1CN([C@@H](C)CO)C(=O)Cc2cc(NC(=O)Cc3ccccc3)ccc2O[C@H]1CN(C)Cc1ccc(Cl)c(Cl)c1 | inactive
CC(C)NC(=O)Nc1ccc2c(c1)C(=O)N([C@@H](C)CO)C[C@H](C)[C@@H](CN(C)Cc1ccc(Cl)c(Cl)c1)OCCCC[C@H](C)O2 | inactive
C[C@H](CO)N1C[C@H](C)[C@H](CN(C)C(=O)CN(C)C)Oc2cc(C#CCN(C)C)ccc2S1(=O)=O | inactive
C[C@@H]1CCCCO[C@H](CN(C)Cc2ccc(C(F)(F)F)cc2)[C@@H](C)CN([C@H](C)CO)C(=O)c2cc(NS(=O)(=O)c3ccccc3)ccc2O1 | inactive
C[C@H]1CCCCO[C@H](CN(C)C(=O)Nc2ccc(C(F)(F)F)cc2)[C@@H](C)CN([C@@H](C)CO)C(=O)c2cc(NS(=O)(=O)c3ccc(Cl)cc3)ccc2O1 | inactive
Cc1nc(CO)co1 | inactive
O=C(CCc1cn(-c2ccc(C[C@H]3C(=O)O[C@@H](Cc4ccccc4)[C@H]4[C@@H]5C=CCCC=C5CN43)cc2)nn1)NO | inactive
Oc1c(I)cc(Cl)c2cccnc12 | active

SMILES | cytotoxicity call
CCCC#Cc1cnc2c(c1)C(=O)N([C@H](C)CO)C[C@H](C)[C@H](CN(C)S(=O)(=O)c1cccc(OC)c1)O2 | inactive
C[C@@H]1CN([C@@H](C)CO)C(=O)Cc2cc(NS(=O)(=O)c3cccs3)ccc2O[C@@H]1CN(C)Cc1ccc(Oc2ccccc2)cc1 | inactive
COCC(=O)Nc1ccc2c(c1)C(=O)N(C)C[C@H](OC)[C@H](C)CN(Cc1cccc(F)c1)[C@H](C)CO2 | inactive
COc1ccccc1CNC(=O)C[C@H]1C[C@H]2c3cc(NC(=O)Cc4ccncc4)ccc3O[C@H]2[C@H](CO)O1 | inactive
COc1ccc(S(=O)(=O)Nc2ccc3c(c2)C(=O)N([C@@H](C)CO)C[C@@H](C)[C@H](CN(C)C(=O)Nc2ccccc2)OCCCC[C@@H](C)O3)cc1 | inactive
CC(C)(C[C@H]1CN(S(=O)(=O)c2cccc(C(F)(F)F)c2)c2cc(-c3cc(F)cc(OC(F)F)c3)ccc2O1)C(=O)O | inactive
C[C@@H]1CCCCO[C@H](CN(C)Cc2ccc3c(c2)OCO3)[C@@H](C)CN([C@@H](C)CO)C(=O)c2cc(NC(=O)NC3CCCCC3)ccc2O1 | active
Cc1cc(C(=O)Nc2cccc3c2O[C@@H](CN(C)Cc2ccccc2)[C@@H](C)CN([C@H](C)CO)C3=O)n(C)n1 | inactive
C[C@H](CO)N1C[C@H](C)[C@@H](CN(C)Cc2ccc(-c3ccccc3)cc2)Oc2ccc(NC(=O)Nc3ccc(C(F)(F)F)cc3)cc2CC1=O | active
OC[C@@H]1CC[C@@H]2O[C@H](CCc3ccc(C#CCc4ccccc4)cc3)[C@@H](n3cc(-c4ccccc4)nn3)C[C@@H]2O1 | inactive
C[C@@H]1CN([C@H](C)CO)C(=O)c2cc(C#Cc3ccccc3F)cnc2O[C@H]1CN(C)C(=O)Cc1ccncc1 | inactive
Cl.Nc1c2c(nc3ccccc13)CCCC2 | active
O=C(N[C@H]1C=C[C@@H](CC(=O)N2CCOCC2)O[C@@H]1CO)c1ccccn1 | inactive
C[C@H]1CN([C@@H](C)CO)C(=O)c2cccc(NC(=O)c3cnccn3)c2O[C@@H]1CN(C)Cc1ccc(C(=O)O)cc1 | inactive
O=C(Oc1ccccc1C(=O)O)c1ccccc1O | inactive
C[C@H]1CN([C@@H](C)CO)C(=O)Cc2cc(NC(=O)Nc3ccc(Cl)c(Cl)c3)ccc2O[C@H]1CN(C)S(=O)(=O)c1ccc(Cl)cc1 | active
C[C@@H]1CCCCO[C@@H](CN(C)Cc2ccccc2)[C@@H](C)CN([C@H](C)CO)C(=O)c2cc(NS(=O)(=O)c3ccc(Cl)cc3)ccc2O1 | inactive
Nc1ncnc2c1ncn2[C@@H]1O[C@H](CSCC[C@H](N)C(=O)O)[C@@H](O)[C@H]1O | inactive
COc1cccc(S(=O)(=O)N[C@H]2C=C[C@@H](CC(=O)NC3CCC3)O[C@H]2CO)c1 | inactive
C[C@@H]1CN([C@@H](C)CO)C(=O)c2cc(NC(=O)Nc3ccc(C(F)(F)F)cc3)ccc2O[C@@H](C)CCCCO[C@H]1CN(C)S(=O)(=O)c1ccccc1 | inactive
Cc1ccc(S(=O)(=O)N(C)C[C@@H]2Oc3cc(C#Cc4ccccc4)ccc3S(=O)(=O)N([C@@H](C)CO)C[C@@H]2C)cc1 | inactive
COc1ccc2c3c(n(c2c1)C)[C@H](CO)N(C[C@]13CCN(CC1)C(=O)C1CCOCC1)C(=O)C1CCOCC1 | inactive
C[C@H](CO)N1C[C@H](C)[C@H](CN(C)C(=O)CCCN(C)C)OCCCC[C@H](C)Oc2ccc(NC(=O)Nc3ccc(F)cc3)cc2C1=O | inactive
C[C@H]1CN([C@@H](C)CO)C(=O)c2cccc(NS(=O)(=O)c3cccs3)c2O[C@@H]1CN(C)CC1CC1 | inactive
Cc1noc(C)c1NC(=O)N(C)C[C@@H]1Oc2ccc(NS(=O)(=O)c3cn(C)cn3)cc2CC(=O)N([C@@H](C)CO)C[C@@H]1C | inactive

SMILES | cytotoxicity call
C[C@H](CO)N1C[C@H](C)[C@@H](CN(C)C(=O)Nc2ccc(C(F)(F)F)cc2)Oc2c(NC(=O)Nc3ccc(C(F)(F)F)cc3)cccc2C1=O | active
CCCNC(=O)N1C[C@H](C)[C@H](OC)CN(C)C(=O)c2ccc(NS(=O)(=O)CC(F)(F)F)cc2OC[C@@H]1C | inactive
Cc1cccc(NC(=O)C(C)C)c1 | inactive
C[C@@H]1CN([C@H](C)CO)C(=O)CCCn2nncc2CO[C@@H]1CN(C)C(=O)Nc1ccc(N2CCN(C)CC2)cc1 | inactive
C[C@@H]1CCCCO[C@@H](CN(C)S(=O)(=O)c2ccc(F)cc2)[C@@H](C)CN([C@H](C)CO)C(=O)c2cc(NC(=O)NC3CCCCC3)ccc2O1 | inactive
C[C@@H]1CN([C@@H](C)CO)C(=O)Cc2cc(NC(=O)CCCCCC(=O)Nc3ccccc3N)ccc2O[C@H]1CN(C)Cc1ccc(-c2ccccc2)cc1 | inactive
CC(C)NC(=O)Nc1ccc2c(c1)CC(=O)N([C@H](C)CO)C[C@@H](C)[C@@H](CN(C)S(=O)(=O)c1ccccc1)O2 | inactive
C[C@H]1CCCCO[C@H](CN(C)C(=O)Nc2cccc3ccccc23)[C@@H](C)CN([C@@H](C)CO)C(=O)c2cc(NS(=O)(=O)c3ccc(F)cc3)ccc2O1 | active
COc1ccccc1C#Cc1cnc2c(c1)C(=O)N([C@@H](C)CO)C[C@@H](C)[C@H](CN(C)C(=O)c1ccc3c(c1)OCO3)O2 | inactive
C[C@@H]1CCCCO[C@@H](CN(C)CC2CCCCC2)[C@@H](C)CN([C@H](C)CO)C(=O)c2cc(NC(=O)Nc3ccccc3)ccc2O1 | active
C[C@@H]1CN([C@@H](C)CO)C(=O)c2cc(NC(=O)C3CCCCC3)ccc2O[C@H]1CN(C)Cc1ccc(Cl)c(Cl)c1 | inactive
O=C1OC(CN2CCOCC2)CN1N=Cc1ccc([N+](=O)[O-])o1 (stereo not given) | active
Cc1noc(C)c1S(=O)(=O)Nc1ccc2c(c1)C(=O)N([C@H](C)CO)C[C@H](C)[C@H](CN(C)Cc1ccc3c(c1)OCO3)O2 | inactive
N#C[C@@H]1[C@@H](c2ccc(C#Cc3ccccn3)cc2)[C@H](CO)N1C(=O)CN1CCOCC1 | inactive
CO[C@H]1CN(C)C(=O)c2ccc(NS(=O)(=O)c3cn(C)cn3)cc2OC[C@H](C)N(CC2CC2)C[C@@H]1C | inactive
Cc1cc(C(=O)Nc2cccc3c2O[C@H](CN(C)Cc2ccccc2)[C@@H](C)CN([C@@H](C)CO)C3=O)n(C)n1 | inactive
COc1ccc(NC(=O)Nc2ccc3c(c2)C(=O)N([C@@H](C)CO)C[C@@H](C)[C@H](CN(C)Cc2ccc(C(F)(F)F)cc2)OCCCC[C@@H](C)O3)cc1 | active
COc1ccc2c3c([nH]c2c1)[C@@H](CO)N(CC1CCCC1)C[C@]13CCN(CC1)C(=O)Nc1cccc(c1)F | inactive
Nc1c2c(nc3ccccc13)CCCC2 | inactive
COC(=O)C1C(O)CCC2CN3CCc4c([nH]c5ccccc45)C3CC21 (stereo not given) | inactive
C[C@@H]1CN([C@@H](C)CO)C(=O)Cc2cc(NC(=O)Nc3ccc(C(F)(F)F)cc3)ccc2O[C@@H]1CN(C)C(=O)Nc1ccc(C(F)(F)F)cc1 | active
COc1ccc(S(=O)(=O)N(C)C[C@@H]2OCCCC[C@H](C)Oc3ccc(NC(=O)c4ccccc4)cc3C(=O)N([C@H](C)CO)C[C@@H]2C)cc1 | inactive
C[C@H]1CCCCO[C@@H](CN(C)S(=O)(=O)c2ccccc2)[C@@H](C)CN([C@@H](C)CO)C(=O)c2cc(NC(=O)NC3CCCCC3)ccc2O1 | inactive
C[C@@H]1CN([C@H](C)CO)C(=O)c2cc(NC(=O)Nc3cccc4ccccc34)ccc2O[C@@H](C)CCCCO[C@H]1CN(C)S(=O)(=O)c1ccccc1 | inactive
C[C@@H]1CN([C@H](C)CO)C(=O)Cc2cc(NS(=O)(=O)c3ccccc3)ccc2O[C@H]1CN(C)Cc1ccc(Oc2ccccc2)cc1 | active
